# Most compounds without a hit are left out; they make up all but 8.9% or so of the library.
# D3 antag: blocks the human D3 dopamine receptor | P35462 | D3R cells, DiscoveRx beta-arrestin luminescence, antagonist mode; active compounds read low | max response, negative = inhibition, % | hit rate 2.5% among 360,000; in the data active = max response below about -50%; inconclusive = no clear call, values can overlap the other calls; also: % is scaled to controls: 0 for no effect and ±100 for the full control effect
# Target sequence (P35462 whole entry, looked up): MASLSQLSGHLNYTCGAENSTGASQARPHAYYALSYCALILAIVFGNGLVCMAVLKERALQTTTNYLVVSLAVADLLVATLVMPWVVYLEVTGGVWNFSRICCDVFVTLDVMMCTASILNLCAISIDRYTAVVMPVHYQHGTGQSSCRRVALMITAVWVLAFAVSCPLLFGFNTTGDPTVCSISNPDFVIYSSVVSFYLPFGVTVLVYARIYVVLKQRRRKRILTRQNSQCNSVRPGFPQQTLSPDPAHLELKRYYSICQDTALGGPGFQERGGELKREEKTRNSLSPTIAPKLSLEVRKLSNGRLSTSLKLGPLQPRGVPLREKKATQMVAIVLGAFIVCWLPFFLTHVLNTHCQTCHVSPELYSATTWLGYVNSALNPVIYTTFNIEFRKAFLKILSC
#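 Cells plated overnight at 1500 cells/well, then exposed to library compounds with dopamine controls for 90 minutes at 37 degrees C. DiscoveRx reagent added for 30–60 minutes at room temperature; luminescence read, quantitative HTS format.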
# KB-V1 cytotox: kills drug-selected multidrug resistant KB-V1 cells; Potency, µM (doses to about 46.1 µM), usual class: cytotoxic; hit rate 3.4% among 400,000; KB-V1 MDR cells viability, CellTiter-Glo, 72 h; AID 1347076; also: potency is read from the fitted curve at half-maximal effect; % is scaled to controls: 0 for no effect and ±100 for the full control effect; nearly all actives have a fitted effect of over 60% in size
#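 qHTS viability screen in drug-selected KB-V1 MDR cells: 72 h compound treatment at 37 degrees C, ATP luminescence end point.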
# SW480 rereplic: inducers of DNA re-replication in SW480 colon cancer cells; SW480 DNA re-replication, Hoechst DNA content imaging, 48 h; Potency, µM (titrated, usually from 46.1 µM), without a hit: top-dose re-replication activation, usual class: activators; hit rate 1.8% among 340,000; AID 624297; also: potency is read from the fitted curve at half-maximal effect; % of control where 0% means no effect; nearly all actives have a fitted effect of over 55% in size
#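 SW480 cells exposed to compounds for 48 hr at 37 C, 5% CO2, then Hoechst-stained 40 min. Nuclear DNA content imaged by fluorescence scanning (405 nm excitation, 500-530 nm emission); re-replication scored as increased high-intensity nuclei.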
# DRD3 agonist: agonists of human D3 dopamine receptor; D3R DiscoveRx beta-arrestin cells, luminescence, 90 min; max activation, %; hit rate 0.58% among 410,000; in the data active = max activation above about 30%; also: 0% is about no effect
#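 Agonist mode: compounds and dopamine controls were applied to plated cells for 90 min at 37 degrees C after an overnight attachment at 1500 cells/well. Luminescent read-out followed 30 - 60 minutes at room temperature with DiscoveRx detection reagent.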
# MCF10A rereplic: induces DNA re-replication in MCF 10a normal breast cells; MCF 10A DNA re-replication, Hoechst nuclear intensity, 48 h; Potency, µM (titrated, usually from 46.1 µM), inactives show at the highest dose activity, positive = re-replication, hits mostly activators; hit rate 2.9% among 350,000; also: potency is read from the fitted curve at half-maximal effect; % of control where 0% means no effect; nearly all actives have a fitted effect of over 50% in size
# KB-3-1 cytotox: KB-3-1 parental cell cytotoxicity | KB-3-1 viability, CellTiter-Glo ATP luminescence, 72 h | Potency, µM (titrated, usually from 46.1 µM), usual class: cytotoxic | hit rate 1.4% among 400,000; also: potency is read from the fitted curve at half-maximal effect; % is scaled to controls: 0 for no effect and ±100 for the full control effect; nearly all actives have a fitted effect of over 60% in size
#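 Luminescent ATP read-out (CellTiter-Glo) measures survival of drug-naive KB-3-1 cells after 72 h compound exposure at 37 °C. Titration series was screened from lowest to highest concentration, with DMSO vehicle plates as background controls.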
# * = called active by the depositor; i = inactive; ? = inconclusive; . = not tested or not shown; [ ] = another dose, or the depositor's remark. Unless noted, calls follow the shape of the dose curve; as a rule, active = well fitted curve in the direction sought with a large enough effect; inconclusive = small, poorly fitted or top-dose-only effect, or another doubt; inactive = no such curve, though single readings can be large; an effect the other way counts as inactive or inconclusive.
SMILES,D3 antag,KB-V1 cytotox,SW480 rereplic,DRD3 agonist,MCF10A rereplic,KB-3-1 cytotox
CCOC(=O)c1ccc(NC(=O)c2nc[nH]c2C(=O)NCCCCCNC(=O)OC(C)(C)C)cc1,116,?,-53%,52*,20%,?
C#CCOCCOCCOCCNc1nc(N2CCN(C(=O)Cn3cc(CCCCN)nn3)CC2)nc(N2CCN(C(=O)[C@H](Cc3ccc(O)cc3)n3cc(CCO)nn3)CC2)n1,21,i,5%[9.22 µM],9,3.7µM*,i
Nc1c(C(=O)NCc2ccccc2)c2nc3ccccc3nc2n1-c1ccc2c(c1)OCO2,8,i,5%,1,12%,i
CCCn1nc(NC(=O)C(C)(C)C)c2cc3cc(OC)ccc3nc21,12,?,21µM*,-2,15µM*,i
O=S(=O)(c1ccc2oc3ccccc3c2c1)N1CCCC1,0,i,3%,6,4%,i
O=C1C(C2=C(O)c3ccccc3C2=O)=Nc2ccccc21,-30,7.3µM*,?,-1,23µM*,?
COc1cc2c(=O)c(S(=O)(=O)c3ccccc3)cn(CC(=O)Nc3ccccc3C)c2cc1OC,.,?,.,1,.,i
CCN(CCNC(=O)Nc1ccc(Cl)cc1)c1ccccc1,-12,?,?,-3,18µM*,?
O=C1Oc2ccccc2C(=O)/C1=C/N1CCN(c2ccccc2F)CC1,-59*,i,7%,-27,4%,i
Cc1cc(O)c(C(=O)/C=C/c2ccc(Cl)cc2)c(=O)o1,-25,?,-1%,-7,?,16µM*
CCC(C)(c1nnnn1-c1c(C)cccc1C)N(N=O)c1ccccc1Cl (centres undefined),-13,18µM*,.,-2,?,?
Cn1c(-c2ccc3ccccc3n2)nc2cnccc21,-59*,10µM*,-2%,12,4%,i
Cc1cccc(N2CCN(C(=O)c3[nH]c(C(F)(F)F)nc3-c3ccccc3)CC2)c1C,?,?,.,14,.,2.3µM*
COCCCNCCCCOc1c(Cl)cc(C)cc1Br,-77*,?,2%,-10,19%,i
COCCCN1C(=O)C(CC(=O)NCCc2ccccn2)CC(C(=O)N(C(C)C)C(C)C)=C1C (centres undefined),14,i,.,7,.,i
COc1ccc(/C=C2\SC(=NCc3ccccc3)NC2=O)cc1,-7,?,-7%,-8,6%,?
COc1ccc(C)cc1NC(=O)CSc1nnc(-c2ccccn2)n1Cc1ccco1,-23,12µM*,0%,-5,-1%,i
O=C(Cn1nc(C(F)(F)F)c2c1CCC2)Nc1ccc(Cl)cc1,.,i,.,-16,.,i
O=C(CN1CCN(c2ccc(Cl)cc2)CC1)Nc1ccc(F)c(F)c1,-11,i,-1%,-13,-3%,i
COc1ccc(C2=NOC(C(=O)Nc3cc(Br)ccc3O)C2)cc1OC (centres undefined),-25,?,15%,-11,?,i
COc1ccc(NC(=O)c2cc3ccccc3o2)c(OC)c1,.,i,.,8,.,i
CCC(=O)Nc1cc(C(=O)NCC2CCCN2CC)c(OC)cc1N(C)C (centres undefined),-91*,i,-2%,-38,-6%,i
CCC(C)NC(=O)c1ccc(Cn2c(=O)c3cccn3c3cccnc32)cc1 (centres undefined),.,.,.,-9,.,.
Cc1ccc(OCc2cc(=O)n3cc(C)sc3n2)c(C)c1,.,i,.,3,.,i
COc1cc(OC)c(-c2nc3cnccc3n2C)cc1OC,17,i,-6%,-3,13%,i
SMILES,D3 antag,KB-V1 cytotox,SW480 rereplic,DRD3 agonist,MCF10A rereplic,KB-3-1 cytotox
COCc1cc(C)n(CC(=O)NCc2ccccc2)c(=O)c1C#N,16,?,18µM*,1,1%,i
Cc1ccc(C)c(S(=O)(=O)N2CCCCC2CCNC(=O)C(=O)NCc2ccco2)c1 (centres undefined),3,9.2µM*,?,3,?,?
COc1ccc2[nH]c3c(c2c1)CCN1C(=O)C(CC(=O)NC/C=C(\C)CCC=C(C)C)C[C@H](C(=O)N(C(C)C)C(C)C)[C@@]31C (some centres undefined),-9,?,?,3,15µM*,?
O=C(Nc1cc(F)ccc1F)C1CCN(c2nc3ccccc3n3cccc23)CC1,.,.,.,3,.,.
CSc1nc(N(C)NC(=O)c2ccc(Cl)cc2)c2ccccc2n1,-2,2.9µM*,0.58µM*,-7,?,0.58µM*
COc1cccc(OCCn2cc(C(=O)c3ccco3)c3ccccc32)c1,40,21µM*,-3%,23,18%,i
CCn1cnc2cc(NCc3ccncc3)ccc21,-16,i,-6%,2,15µM*,i

# Screening data deposited in PubChem by National Center for Advancing Translational Sciences (NCATS).
